“And” between values parts separate entries of the source, which are not always exact repeats. Identical values can stand only once. Records with an inconclusive call do not appear. The source made the active and inactive calls. Unless noted, the call rests on the fitted dose curve; in most records, active means well fitted curve in the direction sought with a large enough effect in the repeat runs; inconclusive means weak or mixed curves; inactive means no such curve, though single readings can be large; an effect the other way counts as inactive or inconclusive.
Columns and labels:
[1] = qHTS assay to identify small molecule agonists of the hypoxia (HIF-1) signaling pathway - cell viability counter screen (AID 1224844; calls by dose curve; further: nearly all actives have a fitted effect of over 50% in size)
In short: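 Same wells as the HIF-1 reporter screen; ME-180 cells carrying HRE-bla, 17 hr treatment at 37C; CellTiter-Glo luminescence read after 30 min at room temperature.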

[2] = qHTS assay to identify small molecule agonists of H2AX (AID 1224845; active means well fitted activation curve with a large enough effect in the signal ratio in the repeat runs, not every such curve was filed as active; the % refers to the signal ratio)
In short: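 Wild-type CHO-K1 cells, plated overnight, exposed 3hr at 37C to 15 concentrations (0.76% DMSO final). Lysed, then HTRF anti-pH2AX (S139) cryptate and anti-H2AX-d2 antibodies, 24 hr room temperature; 665/620 nm emission read.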

[3] = qHTS assay to identify small molecule agonists of the hypoxia (HIF-1) signaling pathway (AID 1224846; active means well fitted activation curve with a large enough effect in the signal ratio in the repeat runs, not every such curve was filed as active; the % refers to the signal ratio)
In short: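 In ME-180 cells bearing an HRE-bla construct, 17 h treatment with DMSO-dissolved compounds at 37C was followed by CCF4-AM loading to quantify reporter induction.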

[4] = qHTS assay to identify small molecule agonists of H2AX - cell viability counter screen (AID 1224847; calls by dose curve; further: top concentration of the series differs between compounds; nearly all actives have a fitted effect of over 30% in size)
In short: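 After overnight plating of 1000 CHO-K1 cells per well, a 15-concentration compound series was applied for 3 hr at 37C. Luminescence from CellTiter-Glo, read following 30 min at room temperature, reflected cell viability.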

[5] = qHTS assay to identify small molecule antagonists of the estrogen related receptor (ERR) signaling pathway from Tox21 library (AID 1224848); further: nearly all actives have a fitted effect of over 50% in size
In short: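 Quantitative high-throughput format: ERR reporter cells (2,000/well) pre-incubated 6 h, treated 18 h at 37 C with compounds in DMSO alongside positive and negative controls, then read by ONE-Glo luminescence.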

[6] = qHTS assay to identify small molecule agonists of the estrogen related receptor (ERR) signaling pathway from Tox21 library (AID 1224849; calls by dose curve; further: nearly all actives have a fitted effect of over 15% in size); conditions: ERR reporter cell line, ONE-Glo luciferase, 18 h
In short: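 Reporter cells (ERR, NTP source) treated with Tox21 10K compounds 18 h, 37 C. Readout: ONE-Glo luminescence, 30 min RT.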

[7] = qHTS RealTime-Glo MT Cell Viability Assay in HepG2 cells - 24 hour (AID 1224867); further: nearly all actives have a fitted effect of over 50% in size
In short: (§1)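 Viability was tracked continuously by NanoLuc luminescence from prosubstrate reduced by living HepG2 cells, at successive time points over 40 h of compound exposure. Cells with reagent were preincubated 5 h at 37 °C before compound addition.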

[8] = qHTS RealTime-Glo MT Cell Viability Assay in HEK293 cells - 32 hour (AID 1224868); further: top concentration of the series differs between compounds; nearly all actives have a fitted effect of over 50% in size
In short: (§2)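 Viability tracked continuously by luminescence as live cells reduce a prosubstrate for NanoLuc; HEK293 cells preincubated 5 h, compound-treated at 37 C, and read at 0, 8, 16, 24, 32 and 40 h.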

[9] = A CellTox Green Cytotoxicity Assay to monitor cytotoxicity in HEK293 cells - 0 hour (AID 1224869); further: nearly all actives have a fitted effect of over 50% in size
In short: (§3)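 Homogeneous no-lysis format: HEK293 cell suspension mixed with CellTox Green reagent, seeded, incubated 5 h at 37 C/5% CO2, then dosed by pintool with compound in DMSO.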

[10] = qHTS RealTime-Glo MT Cell Viability Assay in HepG2 cells - 40 hour (AID 1224870); further: nearly all actives have a fitted effect of over 50% in size
In short: (§4)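 HepG2 cells (600/well) mixed with RealTime-Glo MT reagent, settled 5 h at 37 C/5% CO2 before compound addition. Nonlytic NanoLuc luminescence from viable-cell prosubstrate reduction read repeatedly during 40 h treatment at 37 C.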

[11] = A CellTox Green Cytotoxicity Assay to monitor cytotoxicity in HEK293 cells - 40 hour (AID 1224871); further: nearly all actives have a fitted effect of over 45% in size
In short: as §3

[12] = qHTS RealTime-Glo MT Cell Viability Assay in HEK293 cells - 16 hour (AID 1224872)
In short: as §2

[13] = qHTS RealTime-Glo MT Cell Viability Assay in HepG2 cells - 8 hour (AID 1224873); further: nearly all actives have a fitted effect of over 55% in size
In short: as §4

[14] = qHTS RealTime-Glo MT Cell Viability Assay in HEK293 cells - 40 hour (AID 1224874); conditions: RealTime-Glo luminescence; max response: stronger effect = lower value; further: nearly all actives have a fitted effect of over 50% in size
In short: (§5)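 Measured as luminescence from the same continuously cultured HEK293 wells at successive time points (0, 8, 16, 24, 32, 40 h) after compound addition. Reagent present from seeding; dosing at 5 h; incubation 37 C.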

[15] = A CellTox Green Cytotoxicity Assay to monitor cytotoxicity in HEK293 cells - 24 hour (AID 1224875); further: nearly all actives have a fitted effect of over 45% in size
In short: as §3

[16] = A CellTox Green Cytotoxicity Assay to monitor cytotoxicity in HepG2 cells - 16 hour (AID 1224876); further: nearly all actives have a fitted effect of over 45% in size
In short: (§6)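 Fluorescent DNA-binding dye, 600 HepG2 cells/well, 5 h preincubation then compound in DMSO; same plates read at 0–40 h, 37 C.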

[17] = qHTS RealTime-Glo MT Cell Viability Assay in HepG2 cells - 32 hour (AID 1224877); further: nearly all actives have a fitted effect of over 55% in size
In short: as §1

[18] = A CellTox Green Cytotoxicity Assay to monitor cytotoxicity in HepG2 cells - 24 hour (AID 1224878); further: nearly all actives have a fitted effect of over 45% in size
In short: as §6

[19] = A CellTox Green Cytotoxicity Assay to monitor cytotoxicity in HepG2 cells - 40 hour (AID 1224879); further: nearly all actives have a fitted effect of over 40% in size
In short: as §6

[20] = qHTS RealTime-Glo MT Cell Viability Assay in HEK293 cells - 0 hour (AID 1224880)
In short: as §5
On the % scale 0 is the no-effect control and ±100 the full control effect.

Cc1cccc2ccccc12
inactive: Potency [1] | Potency [2] | outcome [3] | Potency [4] | Potency [5] | activity change, positive = activation ([6]; at 92.4 µM (top of the series)) -5.59% and 0.133% | outcome [7] | Potency [8] | Potency [9] | outcome [10] | Potency [11] | Potency [12] | outcome [13] | max response [14] 3.52% and 3.07% | Potency [15] | Potency [16] | outcome [17] | Potency [18] | Potency [19] | Potency [20]

CN(C)C=O
inactive: Potency [1] | Potency [2] | outcome [3] | Potency [4] | Potency [5] | activity change, positive = activation ([6]; at 92.4 µM (top of the series)) 7.34% and 6.88% | outcome [7] | Potency [8] | Potency [9] | outcome [10] | Potency [11] | Potency [12] | outcome [13] | max response [14] 2.24% and 2.36% | Potency [15] | Potency [16] | outcome [17] | Potency [19] | Potency [20]

Oc1cccc(O)c1
inactive: Potency [1] | Potency [2] | outcome [3] | Potency [4] | Potency [5] | activity change, positive = activation ([6]; at 42.5 µM (top of the series)) 6.02% | activity change, positive = activation ([6]; at 92.4 µM (top of the series)) -15.4% and -1.21% | outcome [7] | Potency [8] | Potency [9] | outcome [10] | Potency [11] | Potency [12] | outcome [13] | max response [14] -0.181% and -6.38% and 1.58% | Potency [15] | Potency [16] | outcome [17] | Potency [18] | Potency [19] | Potency [20]

CCCCCCCC(=O)OCC(O)CO (stereo not given)
inactive: Potency [1] | Potency [2] | outcome [3] | Potency [4] | Potency [5] | activity change, positive = activation ([6]; at 92.4 µM (top of the series)) 1.37% | outcome [7] | Potency [8] | Potency [9] | outcome [10] | Potency [11] | Potency [12] | outcome [13] | max response [14] 11.2% and -0.735% | Potency [15] | Potency [16] | outcome [17] | Potency [18] | Potency [19] | Potency [20]

OCCCc1ccccc1
inactive: Potency [1] | Potency [2] | outcome [3] | Potency [4] | Potency [5] | activity change, positive = activation ([6]; at 42.5 µM (top of the series)) -1.08% | activity change, positive = activation ([6]; at 92.4 µM (top of the series)) 4.65% | outcome [7] | Potency [8] | Potency [9] | outcome [10] | Potency [11] | Potency [12] | outcome [13] | max response [14] 12.9% and 2.88% | Potency [15] | Potency [16] | outcome [17] | Potency [19] | Potency [20]

From PubChem BioAssay (Tox21)
